# Data published in PubChem BioAssay (NCI).
# About 83,000 compounds went through this panel and 20% of them were active in at least one assay; those are over-represented in the sample as a whole.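 The test compound was applied at a single concentration to cells in 96-well plates for 48 hours, and percent growth was recorded.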 Values without a mark were called inactive. Activity calls are given as the source filed them. Rule for the calls: active = growth percent below 10; inactive = the rest.
# Columns and labels:
# Test in all cases: NCI-60 one-dose screen, 48 h (100 = growth as untreated, 0 = no growth, -100 = all killed)
# Conditions in all cases: 10 µM unless noted
# SR leukemia = tested on: SR leukemia
# RPMI-8226 leukemia = tested on: RPMI-8226 leukemia
# OVCAR-8 ovarian = tested on: OVCAR-8 ovarian
# OVCAR-5 ovarian = tested on: OVCAR-5 ovarian
# OVCAR-4 ovarian = tested on: OVCAR-4 ovarian
# SK-OV-3 ovarian = tested on: SK-OV-3 ovarian
# IGROV1 ovarian = tested on: IGROV1 ovarian
# HS 578T breast = tested on: HS 578T breast
# NCI/ADR-RES ovarian = tested on: NCI/ADR-RES ovarian
# T-47D breast = tested on: T-47D breast
# BT-549 breast = tested on: BT-549 breast
# MDA-MB-435 melanoma = tested on: MDA-MB-435 melanoma
# SW-620 colon = tested on: SW-620 colon
# MCF7 breast = tested on: MCF7 breast
# HCT-116 colon = tested on: HCT-116 colon
# HCC-2998 colon = tested on: HCC-2998 colon
# KM12 colon = tested on: KM12 colon
SMILES,growth (SR leukemia),growth (RPMI-8226 leukemia),growth (OVCAR-8 ovarian),growth (OVCAR-5 ovarian),growth (OVCAR-4 ovarian),growth (SK-OV-3 ovarian),growth (IGROV1 ovarian),growth (HS 578T breast),growth (NCI/ADR-RES ovarian),growth (T-47D breast),growth (BT-549 breast),growth (MDA-MB-435 melanoma),growth (SW-620 colon),growth (MCF7 breast),growth (HCT-116 colon),growth (HCC-2998 colon),growth (KM12 colon)
CC1(C)CC[C@]23CC[C@]4(C)[C@H](CC[C@@H]5[C@@]6(C)CC[C@H](NCO)C(C)(C)[C@@H]6CC[C@]54C)[C@H]2[C@H]1OC3,3.69% (active),19.3%,96.1%,60.4%,76.9%,105%,64.8%,90.7%,82.6%,44.2%,98.5%,38.8%,-73.5% (active),1.96% (active),-9.59% (active),-24% (active),-0.242% (active)
Cc1ccc(/C=N/Nc2nc(Nc3ccccc3)nc(Nc3ccc(S(N)(=O)=O)cc3)n2)cc1,35.5%,44%,69.2%,84.5%,69.6%,110%,53.4%,62.9%,101%,54.5%,76.5%,69.4%,92.3%,26.5%,51.3%,74.1%,66%
O=C(COc1ccc(/C=C2\C(=O)Nc3ccc(F)cc32)cc1)Nc1ccccc1,86.1%,103%,98.7%,95.8%,100%,96.9%,109%,105%,101%,97.7%,116%,98.6%,103%,89.8%,69%,101%,97.8%
O=c1c2cc(-c3ccc(F)cc3F)ccc2n(Nc2ccccc2)c(=O)n1-c1cccc(C(F)(F)F)c1,9.45% (active),-6.8% (active),13.3%,79.3%,30.7%,8.64% (active),17.4%,-3.07% (active),3.74% (active),8.44% (active),3.91% (active),5.62% (active),16%,4.02% (active),7.14% (active),14.7%,11.4%
O=C(COc1ccc(/C=C2\C(=O)Nc3cc(Cl)ccc32)cc1)Nc1ccc(Cl)cc1,54.8%,60.4%,63.4%,67.7%,66.5%,87.1%,73.3%,79.1%,66.8%,68%,70.3%,51.2%,55.3%,47.1%,54.8%,96.1%,36.4%
C1=CC(c2nn3c(-c4ccccc4)nnc3s2)=Cc2ccccc2O1,11.9%,35.6%,65.5%,87.6%,73.7%,106%,64.3%,61.1%,85.2%,19.7%,77.9%,46.7%,16.6%,30.7%,41.1%,97%,85.5%
Oc1ccc(-c2nc3ccc(/C(=N\N=C\c4ccc(Cl)cc4)c4ccccc4)cc3[nH]2)cc1,62.1%,33.9%,82.9%,97.1%,58.1%,106%,89.9%,98.3%,93%,79.9%,94.3%,84.4%,88.5%,53.1%,82.6%,91.9%,74%
CC(C)(C)OC(=O)NCc1ccc(CNc2c([N+](=O)[O-])cnc3ccccc23)cc1,37.1%,43.6%,63.4%,93.6%,54.8%,68%,76.5%,76.9%,38.2%,28.1%,54.8%,56.4%,89.6%,40.6%,37.7%,84.7%,74.9%
CCCCCCNC(=O)Oc1ccc(/C(=C(/C)c2ccc(OC)cc2)c2ccc(OCCN3CCCCCC3)cc2)cc1,-6.81% (active),-2.43% (active),41.8%,61.1%,47.1%,66.1%,47%,9.93% (active),48.2%,-19.1% (active),70.3%,24.1%,-41.4% (active),-30.3% (active),-86.6% (active),24.4%,16.7%
CC(=O)N(O)CCCCCNC(=O)CCC(=O)N(O)CCCCCNC(=O)CCC(=O)N(O)CCCCCN(CCCCCCCCCC[P+](c1ccccc1)(c1ccccc1)c1ccccc1)CCCCCCCCCC[P+](c1ccccc1)(c1ccccc1)c1ccccc1,1.64% (active),-13.9% (active),10.5%,16.2%,5.75% (active),-10% (active),-63.9% (active),16.3%,73.5%,-4.99% (active),-30.7% (active),4.44% (active),12.2%,5.05% (active),3.76% (active),4.2% (active),4.3% (active)
c1ccc(-c2cn3c(-c4c[nH]c5ccccc45)csc3n2)cc1,61.7%,31.2%,65.5%,87.8%,61.9%,87.3%,62.2%,68.9%,91.8%,31.9%,41.4%,74.7%,72.1%,40.3%,64.5%,71.3%,44.7%
Cn1c2nc3ccccc3c-2cc2ccccc21,18.7%,54.9%,32.8%,48%,50%,48.9%,-10.8% (active),55.9%,42.6%,37.4%,101%,39.5%,28.3%,10.9%,22.1%,52.9%,31.8%
NS(=O)(=O)c1ccc(CCn2c(-c3ccc(C(=O)O)cc3)nc(-c3ccccc3)c2-c2ccccc2)cc1,99.7%,100%,111%,103%,99.4%,111%,108%,101%,105%,104%,104%,98.8%,98.6%,93.6%,101%,108%,107%
CC(C)(C)c1cc(NC(=O)Nc2ccc(-c3cn4c5c(sc4n3)CCc3cn(CCCN4CCCCC4)cc3-5)cc2)no1,-14% (active),-19.5% (active),-52% (active),-32.4% (active),-78.4% (active),97%,-78.5% (active),38.4%,-43% (active),-32.8% (active),109%,-98.5% (active),-68.2% (active),-79% (active),-96.2% (active),-82.7% (active),-78% (active)
O=[N+]([O-])c1ccc(NC(=S)NNC(=S)Nc2ccc(Br)cc2)cc1,79.4%,79.4%,98.6%,91.4%,98.2%,100%,71.7%,107%,84.5%,73.3%,103%,99%,91.1%,70.1%,90.6%,53.7%,55.4%
COc1ccc(/C=N/N=C(/c2ccccc2)c2ccc3nc(-c4ccc(Cl)cc4)[nH]c3c2)cc1,71.2%,48.6%,80.4%,81.5%,75%,93.2%,97.5%,97.4%,85%,63.5%,85.7%,85%,88.3%,72%,75.4%,89.6%,75.8%
CCn1c2ccc(/C=N/N(C)S(=O)(=O)CCN(C)C)cc2c2cc(/C=N/N(C)S(=O)(=O)CCN(C)C)ccc21,2.12% (active),65.2%,48.9%,82.6%,69.2%,106%,2.68% (active),76.8%,54.7%,88.6%,72.4%,62%,30.6%,22.1%,14.3%,63.4%,81.4%
